# Data published in publication PMC5700166.
# Residue numbers refer to the chain shown, from its start.
# How the values were obtained:
# Assay in all cases: protein-binding microarray (PBM); PBM: ~300 nM protein, 6 mM HEPES pH 7.8, 80 mM KCl, 0.5 mM EDTA, 0.5 mM EGTA, 6% glycerol, 35 ng/ul poly-dIdC, 1% milk, 1 h, room temperature; Ap Aiptasia and Nv Nematostella (sea anemones) / Co Capsaspora / Aq Amphimedon (sponge) / Dm Drosophila / Hu human; RHD is the Rel homology domain; high values mean tight binding
# Conditions in all cases: dsDNA, one strand shown
# [1] = molecular target: T1, GST-Ap-NF-kB RHD (Exaiptasia pallida (Aiptasia), UniProt A0A913YAJ5 2-422)
# T1 sequence: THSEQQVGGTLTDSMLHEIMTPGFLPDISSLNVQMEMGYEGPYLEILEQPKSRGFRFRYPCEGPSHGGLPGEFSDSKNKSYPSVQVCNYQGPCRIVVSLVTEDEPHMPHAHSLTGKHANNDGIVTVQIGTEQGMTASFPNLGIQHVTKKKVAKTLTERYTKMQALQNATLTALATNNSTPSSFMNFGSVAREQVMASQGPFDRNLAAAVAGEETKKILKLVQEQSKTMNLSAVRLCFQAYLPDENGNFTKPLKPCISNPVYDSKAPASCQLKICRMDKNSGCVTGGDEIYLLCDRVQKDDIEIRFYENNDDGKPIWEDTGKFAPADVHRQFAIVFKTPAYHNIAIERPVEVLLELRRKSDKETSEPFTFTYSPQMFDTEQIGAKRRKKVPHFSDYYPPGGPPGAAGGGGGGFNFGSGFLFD
# [2] = molecular target: T2, GST-Co-NF-kB (Capsaspora owczarzaki, UniProt F1ARL5 200-546)
# T2 sequence: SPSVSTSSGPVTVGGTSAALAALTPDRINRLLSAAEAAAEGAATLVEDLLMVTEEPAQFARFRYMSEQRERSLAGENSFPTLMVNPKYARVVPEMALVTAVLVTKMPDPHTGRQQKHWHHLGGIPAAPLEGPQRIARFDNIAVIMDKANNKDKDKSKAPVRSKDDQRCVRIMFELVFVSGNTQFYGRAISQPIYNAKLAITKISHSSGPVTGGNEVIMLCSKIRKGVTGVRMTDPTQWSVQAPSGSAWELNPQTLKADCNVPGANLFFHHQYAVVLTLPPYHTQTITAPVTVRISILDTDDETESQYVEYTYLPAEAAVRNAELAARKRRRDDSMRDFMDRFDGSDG
# [3] = molecular target: T3, GST-Aq-NF-kB (Amphimedon queenslandica, UniProt A9Y5G7 2-389)
# T3 sequence: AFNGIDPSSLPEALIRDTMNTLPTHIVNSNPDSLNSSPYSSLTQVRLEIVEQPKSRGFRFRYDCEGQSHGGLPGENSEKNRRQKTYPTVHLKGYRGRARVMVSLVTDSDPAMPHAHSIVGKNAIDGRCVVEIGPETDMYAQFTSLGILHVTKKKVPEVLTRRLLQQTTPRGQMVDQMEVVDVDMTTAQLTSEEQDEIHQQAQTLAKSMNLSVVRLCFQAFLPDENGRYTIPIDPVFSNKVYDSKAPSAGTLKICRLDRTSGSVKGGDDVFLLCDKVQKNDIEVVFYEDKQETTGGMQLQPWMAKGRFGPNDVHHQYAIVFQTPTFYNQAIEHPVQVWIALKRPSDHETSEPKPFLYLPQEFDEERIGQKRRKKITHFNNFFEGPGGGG
# [4] = molecular target: T4, GST-Nv-NF-kB (Ser allele) (Nematostella vectensis, UniProt A7UNT2 2-411)
# T4 sequence: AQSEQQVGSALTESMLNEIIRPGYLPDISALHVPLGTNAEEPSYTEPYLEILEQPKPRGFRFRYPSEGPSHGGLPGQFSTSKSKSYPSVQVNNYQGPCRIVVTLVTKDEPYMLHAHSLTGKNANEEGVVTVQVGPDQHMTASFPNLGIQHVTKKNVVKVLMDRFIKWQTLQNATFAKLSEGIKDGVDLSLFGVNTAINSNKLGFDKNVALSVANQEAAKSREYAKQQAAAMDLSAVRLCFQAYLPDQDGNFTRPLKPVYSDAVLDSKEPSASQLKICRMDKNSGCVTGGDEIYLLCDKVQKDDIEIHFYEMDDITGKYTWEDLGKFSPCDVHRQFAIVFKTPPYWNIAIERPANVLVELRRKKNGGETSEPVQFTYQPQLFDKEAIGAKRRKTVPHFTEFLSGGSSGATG
# [5] = molecular target: T5, GST-Dm-Relish (Drosophila melanogaster, UniProt Q94527 99-473)
# T5 sequence: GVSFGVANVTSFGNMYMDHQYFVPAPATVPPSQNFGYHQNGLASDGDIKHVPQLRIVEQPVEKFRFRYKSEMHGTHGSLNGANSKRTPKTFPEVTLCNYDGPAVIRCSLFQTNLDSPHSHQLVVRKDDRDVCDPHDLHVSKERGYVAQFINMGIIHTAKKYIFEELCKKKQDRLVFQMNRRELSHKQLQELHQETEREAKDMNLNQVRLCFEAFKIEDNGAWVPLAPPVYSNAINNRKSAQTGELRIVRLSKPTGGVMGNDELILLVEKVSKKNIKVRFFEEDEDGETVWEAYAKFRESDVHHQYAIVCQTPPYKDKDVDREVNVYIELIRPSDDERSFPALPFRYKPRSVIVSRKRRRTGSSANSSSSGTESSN
# [6] = molecular target: T6, GST-Nv-NF-kB (Cys allele) (Nematostella vectensis, UniProt E5G601 2-411)
# T6 sequence: T4 sequence with R21Q, S66C, N207S, Q215E, A217V, K225E, E268A, E399D
Sequence,binding signal [1],binding signal [2],binding signal [3],binding signal [4],binding signal [5],binding signal [6]
CCGATTAACATCACCCTTGGGAATGATGTTAATCGGGTCTTGATTCGCTTGACGCTGCTG,1.03 z-score,2.46 z-score,2.01 z-score,–,–,–
CCGATTAACATCACTTCCCCCCCTGATGTTAATCGGGTCTTGATTCGCTTGACGCTGCTG,5.69 z-score,8 z-score,4.94 z-score,5.01 z-score,4.33 z-score,–
CCGATTAACATCACTCCCCCCCATGATGTTAATCGGGTCTTGATTCGCTTGACGCTGCTG,5.11 z-score,6.71 z-score,4.01 z-score,3.12 z-score,3.23 z-score,–
CCGATTAACATCAGGGGTACACATGATGTTAATCGGGTCTTGATTCGCTTGACGCTGCTG,1.77 z-score,4.09 z-score,1.07 z-score,–,1.13 z-score,–
CCGATTAACATCAAGCCCCCCCTTGATGTTAATCGGGTCTTGATTCGCTTGACGCTGCTG,4.63 z-score,3.04 z-score,4.92 z-score,4.35 z-score,4.77 z-score,–
CCGATTAACATCAGGGCTTCCCATGATGTTAATCGGGTCTTGATTCGCTTGACGCTGCTG,1.44 z-score,1.01 z-score,3.5 z-score,–,8.36 z-score,–
CCGATTAACATCACGGTACGGGGTGATGTTAATCGGGTCTTGATTCGCTTGACGCTGCTG,2.02 z-score,2.2 z-score,1.51 z-score,–,1.48 z-score,–
CCGATTAACATCACGGGGTGGCCTGATGTTAATCGGGTCTTGATTCGCTTGACGCTGCTG,1.24 z-score,1.78 z-score,1.55 z-score,–,1.37 z-score,–
CCGATTAACATCACCCCAACCCCTGATGTTAATCGGGTCTTGATTCGCTTGACGCTGCTG,2.55 z-score,3.44 z-score,2.27 z-score,–,2.69 z-score,–
CCGATTAACATCAAGGAATGCCCTGATGTTAATCGGGTCTTGATTCGCTTGACGCTGCTG,1.68 z-score,–,2.68 z-score,–,1.35 z-score,–
CCGATTAACATCACCCCCTCCCCTGATGTTAATCGGGTCTTGATTCGCTTGACGCTGCTG,3.75 z-score,4.75 z-score,4.84 z-score,–,5.21 z-score,–
CCGATTAACATCACGGGATGCCCTGATGTTAATCGGGTCTTGATTCGCTTGACGCTGCTG,1.03 z-score,–,3.09 z-score,–,5.65 z-score,–
CCGATTAACATCAGTGTCCCGTTTGATGTTAATCGGGTCTTGATTCGCTTGACGCTGCTG,–,–,1.32 z-score,–,–,2.18 z-score
CCGATTAACATCAGGGATTAACATGATGTTAATCGGGTCTTGATTCGCTTGACGCTGCTG,1.77 z-score,–,1.83 z-score,–,4.89 z-score,–
CCGATTAACATCACGTAAGGGATTGATGTTAATCGGGTCTTGATTCGCTTGACGCTGCTG,–,–,2.43 z-score,–,–,1.34 z-score
CCGATTAACATCAGGAATGCCCATGATGTTAATCGGGTCTTGATTCGCTTGACGCTGCTG,1.27 z-score,–,1.96 z-score,–,1.49 z-score,–
CCGATTAACATCAGGGTCTTATATGATGTTAATCGGGTCTTGATTCGCTTGACGCTGCTG,–,–,2.15 z-score,–,–,1.26 z-score
